Measured values taken from PubChem BioAssay AID1159580 (chemical genetic matrix, 2015).
Several values for one entry are separate records, joined by “and”; a condition that tells them apart may be missing. Equal entries are not always repeated. Among all 5,500 compounds or so, about 2,000 (36%) were called active. Roughly 18% stayed inconclusive and do not appear here. No stated cut-off is given here; in the data, active means normalized growth mostly below about 0.91 (no sharp cut-off); inconclusive means no clear call, values can overlap the other calls; inactive means mostly above about 0.92. This is one part of the list.

Assay: chemical genetic growth profiling, strain panel (AID 1159580);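 further: tested at 20 µM; growth read once vehicle control cultures reached saturation at 30 °C; 1 = growth at the plate median or of vehicle wells; lower values mean less growth of the strain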
Settings: S. cerevisiae deletion strains, growth OD

Measured: normalized growth

Cc1cc(C2CCCCC2)n(O)c(=O)c1
active: locus YAL013W, strain DEP1, hits give low values 0.0568 | locus YAL021C, strain ccr4, hits give low values 0.0678 | locus YAL026C, strain drs2, hits give low values 0.0676 | locus YAL030W, strain snc1, hits give low values 0.0625 | locus YBL061C, strain skt5, hits give low values 0.0672 | locus YBR009C, strain hhf1, hits give low values 0.0705 | locus YBR021W, strain FUR4, hits give low values 0.0983 | locus YBR023C, strain chs3, hits give low values 0.0704 | locus YBR171W, strain sec66, hits give low values 0.0805 | locus YBR229C, strain ROT2, hits give low values 0.0502 | locus YBR231C, strain swc5, hits give low values 0.0693 | locus YBR279W, strain paf1, hits give low values 0.0649 | locus YCL011C, strain gbp2, hits give low values 0.0616 | locus YCL016C, strain dcc1, hits give low values 0.0719 | locus YCL029C, strain bik1, hits give low values 0.0632 | locus YCL061C, strain MRC1, hits give low values 0.0677 | locus YCL069W, strain vba3, hits give low values 0.0654 | locus YCR088W, strain abp1, hits give low values 0.0632 | locus YDL005C, strain med2, hits give low values 0.0889 | locus YDL035C, strain GPR1, hits give low values 0.0542 | locus YDL040C, strain nat1, hits give low values 0.0679 | locus YDL074C, strain BRE1, hits give low values 0.0802 | locus YDL101C, strain DUN1, hits give low values 0.0596 | locus YDL134C, strain PPH21, hits give low values 0.0521 | locus YDL185W, strain tfp1, hits give low values 0.058 | locus YDL192W, strain arf1, hits give low values 0.0653 | locus YDR001C, strain nth1, hits give low values 0.0631 | locus YDR069C, strain doa4, hits give low values 0.0665 | locus YDR101C, strain arx1, hits give low values 0.06 | locus YDR137W, strain rgp1, hits give low values 0.0918 | locus YDR159W, strain sac3, hits give low values 0.0928 | locus YDR162C, strain NBP2, hits give low values 0.0474 | locus YDR195W, strain ref2 0.135 | locus YDR297W, strain sur2, hits give low values 0.0662 | locus YDR318W, strain mcm21, hits give low values 0.0655 | locus YDR334W, strain swr1, hits give low values 0.0673 | locus YDR335W, strain msn5, hits give low values 0.0634 | locus YDR388W, hits give low values 0.0556 | locus YDR392W, strain spt3, hits give low values 0.101 | locus YDR502C, strain sam2, hits give low values 0.0664 | locus YEL003W, strain gim4, hits give low values 0.0625 | locus YEL037C, strain rad23, hits give low values 0.0622 | locus YEL061C, strain CIN8 (second series), hits give low values 0.0671 | locus YEL061C, strain CIN8, hits give low values 0.0514 | locus YER015W, strain faa2, hits give low values 0.0656 | locus YER016W, strain bim1, hits give low values 0.0682 | locus YER110C, hits give low values 0.0812 | locus YER111C, strain swi4, hits give low values 0.0758 | locus YER155C, strain BEM2 (second series), hits give low values 0.0947 | locus YER155C, strain BEM2, hits give low values 0.0718 | locus YER167W, strain BCK2, hits give low values 0.0519 | locus YFR010W, strain ubp6, hits give low values 0.0703 | locus YGL078C, strain dbp3, hits give low values 0.0608 | locus YGL086W, strain mad1, hits give low values 0.0597 | locus YGL167C, strain pmr1, hits give low values 0.0798 | locus YGL173C, strain kem1, hits give low values 0.0716 | locus YGL227W, strain vid30, hits give low values 0.0707 | locus YGL240W, strain doc1, hits give low values 0.0866 | locus YGL248W, strain PDE1, hits give low values 0.0515 | locus YGL253W, strain hxk2, hits give low values 0.058 | locus YGR078C, strain PAC10, hits give low values 0.0546 | locus YGR135W, strain pre9, hits give low values 0.065 | locus YGR252W, strain gcn5, hits give low values 0.175 | locus YHR013C, strain ard1, hits give low values 0.11 | locus YHR027C, strain rpn1, hits give low values 0.0647 | locus YHR030C, strain SLT2, hits give low values 0.0526 and 0.0937 | locus YHR079C, strain IRE1 (second series), hits give low values 0.0583 | locus YHR079C, strain IRE1, hits give low values 0.109 | locus YHR094C, strain hxt1, hits give low values 0.0632 | locus YHR129C, strain ARP1, hits give low values 0.0642 | locus YHR142W, strain chs7, hits give low values 0.0791 | locus YHR200W, strain rpn10, hits give low values 0.0659 | locus YIL066C, strain RNR3, hits give low values 0.0522 | locus YIL073C, strain SPO22, hits give low values 0.112 | locus YIL125W, strain kgd1, hits give low values 0.0598 | locus YIR030C, strain dcg1, hits give low values 0.0627 | locus YJL092W, strain hpr5, hits give low values 0.063 | locus YJL095W, strain BCK1 (second series), hits give low values 0.0609 | locus YJL095W, strain BCK1, hits give low values 0.063 and 0.0938 | locus YJL115W, strain asf1, hits give low values 0.0778 | locus YJL129C, strain trk1, hits give low values 0.0912 | locus YJL134W, strain LCB3, hits give low values 0.0539 | locus YJL154C, strain vps35, hits give low values 0.0631 | locus YJL164C, strain tpk1, hits give low values 0.0734 | locus YJL166W, strain qcr8, hits give low values 0.0662 | locus YJL168C, strain set2, hits give low values 0.0634 | locus YJL187C, strain SWE1 (second series), hits give low values 0.053 | locus YJL187C, strain SWE1, hits give low values 0.0672 | locus YJR043C, strain POL32, hits give low values 0.068 | locus YJR066W, strain TOR1, hits give low values 0.00216 | locus YJR075W, strain HOC1, hits give low values 0.0627 | locus YKL009W, strain mrt4, hits give low values 0.0702 | locus YKL068W, hits give low values 0.0617 | locus YKL085W, strain MDH1 (second series), hits give low values 0.0539 | locus YKL085W, strain MDH1, hits give low values 0.0539 | locus YKL160W, strain elf1, hits give low values 0.0716 | locus YKL190W, strain CNB1, hits give low values 0.0484 | locus YKR001C, strain vps1, hits give low values 0.0653 | locus YKR026C, strain gcn3, hits give low values 0.0732 | locus YKR091W, strain srl3, hits give low values 0.069 | locus YLL001W, strain dnm1, hits give low values 0.0664 | locus YLL026W, hits give low values 0.0595 | locus YLL041C, strain sdh2, hits give low values 0.0627 | locus YLR027C, strain aat2, hits give low values 0.0603 | locus YLR039C, strain RIC1, hits give low values 0.0987 | locus YLR058C, strain SHM2, hits give low values 0.0519 | locus YLR102C, strain apc9, hits give low values 0.0656 | locus YLR113W, strain HOG1, hits give low values 0.121 | locus YLR221C, strain rsa3, hits give low values 0.0659 | locus YLR258W, strain gsy2, hits give low values 0.0669 | locus YLR262C, strain YPT6 (second series), hits give low values 0.0856 | locus YLR262C, strain YPT6, hits give low values 0.115 | locus YLR268W, strain sec22, hits give low values 0.0687 | locus YLR320W, strain mms22, hits give low values 0.0895 | locus YLR330W, strain CHS5, hits give low values 0.0525 | locus YLR342W, strain FKS1 (second series), hits give low values 0.0737 | locus YLR342W, strain FKS1, hits give low values 0.0735 | locus YLR357W, strain rsc2, hits give low values 0.133 | locus YLR370C, strain arc18, hits give low values 0.0637 | locus YLR371W, strain rom2, hits give low values 0.0664 | locus YLR384C, strain iki3, hits give low values 0.0637 | locus YLR418C, strain cdc73, hits give low values 0.0958 | locus YML016C, strain PPZ1, hits give low values 0.0483 | locus YML032C, strain rad52, hits give low values 0.0723 | locus YML120C, strain ndi1, hits give low values 0.0605 | locus YML124C, strain tub3, hits give low values 0.0619 | locus YMR058W, strain fet3, hits give low values 0.0627 | locus YMR078C, strain ctf18, hits give low values 0.0787 | locus YMR125W, strain sto1, hits give low values 0.0836 | locus YMR129W, hits give low values 0.0601 | locus YMR205C, strain PFK2, hits give low values 0.0903 | locus YMR223W, strain ubp8, hits give low values 0.0675 | locus YMR231W, strain pep5, hits give low values 0.0767 | locus YMR307W, strain GAS1, hits give low values 0.146 | locus YNL067W, strain RPL9B, hits give low values 0.0522 | locus YNL071W, strain lat1, hits give low values 0.0645 | locus YNL183C, strain NPR1, hits give low values 0.0014 | locus YNL209W, strain ssb2, hits give low values 0.0627 | locus YNL233W, strain BNI4, hits give low values 0.0583 | locus YNL248C, strain rpa49, hits give low values 0.0814 | locus YNL250W, strain rad50, hits give low values 0.0854 | locus YNL271C, strain bni1, hits give low values 0.0657 | locus YNL298W, strain CLA4, hits give low values 0.0613 | locus YNL307C, strain MCK1, hits give low values 0.0688 | locus YNL322C, strain KRE1 (second series), hits give low values 0.0705 | locus YNR049C, strain mso1, hits give low values 0.0644 | locus YNR052C, strain pop2, hits give low values 0.0622 | locus YOL147C, strain pex11, hits give low values 0.0601 | locus YOR001W, strain rrp6, hits give low values 0.0736 | locus YOR061W, strain CKA2, hits give low values 0.0512 | locus YOR069W, strain VPS5, hits give low values 0.0495 | locus YOR070C, strain gyp1, hits give low values 0.0684 | locus YOR080W, strain dia2, hits give low values 0.0706 | locus YOR083W, strain WHI5, hits give low values 0.0687 | locus YOR106W, strain vam3, hits give low values 0.065 | locus YOR136W, strain idh2, hits give low values 0.0767 | locus YOR144C, strain elg1, hits give low values 0.062 | locus YOR184W, strain ser1, hits give low values 0.0708 | locus YOR231W, strain MKK1, hits give low values 0.0947 | locus YOR265W, strain rbl2, hits give low values 0.066 | locus YOR270C, strain vph1, hits give low values 0.0971 | locus YOR290C, strain snf2, hits give low values 0.0737 | locus YOR316C, strain cot1, hits give low values 0.0627 | locus YPL051W, strain arl3, hits give low values 0.0688 | locus YPL078C, strain atp4, hits give low values 0.0715 | locus YPL106C, strain sse1, hits give low values 0.116 | locus YPL240C, strain hsp82, hits give low values 0.0653 | locus YPL256C, strain CLN2, hits give low values 0.116 | locus YPR119W, strain clb2, hits give low values 0.0705 | locus YPR141C, strain kar3, hits give low values 0.0696 | locus YPR163C, strain tif3, hits give low values 0.0728 | locus YPR167C, strain met16, hits give low values 0.0671 | strain wtn01, hits give low values 0.0665
